Screening data from PubChem.
m5-HT2A agonist = mouse Htr2a agonists via beta-arrestin recruitment, primary screen, cell-based, luminescence. 5-hydroxytryptamine receptor 2A (Mus musculus), P35363. AID 624169, 2012. activation, % at 7.6 µM. hit rate 0.66% among 360,000. CHO-K1 mHTR2A beta-arrestin complementation; percent of 30 µM serotonin response;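 active = activation above a run cutoff, the mean activation of all tested compounds plus 3 SD, cut at about 14% in these data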;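 note: 0% = plate median of compound wells and 100% = 30 µM serotonin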
OPRM1-OPRD1 inv = inverse agonists of MOR-DOR heterodimerization, primary screen, cell-based, luminescence | Mu-type opioid receptor (Homo sapiens) + Delta-type opioid receptor (Homo sapiens), … | cell-based MOR-DOR heterodimer luminescence, inverse agonism | inhibition, % at 9.3 µM | hit rate 0.21% among 340,000; in the data active = inhibition above about 22%, passing the limit was not always enough;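 note: 0% = cells with DMSO and 100% = wells without cells with DMSO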
sPLA2-III inh = human group III sPLA2 inhibitors, primary screen, biochemical, QFRET, BODIPY PC-A2 liposome substrate; Group 3 secretory phospholipase A2 (Homo sapiens), Q9NZ20; QFRET BODIPY PC-A2 liposome hydrolysis, fluorescence; inhibition, % at 12.2 µM; hit rate 0.56% among 370,000; AID 743126, 2013;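 active = inhibition above mean plus 3 SD of compounds lying within the high and low control bounds, cut at about 19% in these data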;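 note: 0% = median of test compound wells and 100% = no enzyme DMSO wells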
Target sequence (Q9NZ20 whole entry, looked up): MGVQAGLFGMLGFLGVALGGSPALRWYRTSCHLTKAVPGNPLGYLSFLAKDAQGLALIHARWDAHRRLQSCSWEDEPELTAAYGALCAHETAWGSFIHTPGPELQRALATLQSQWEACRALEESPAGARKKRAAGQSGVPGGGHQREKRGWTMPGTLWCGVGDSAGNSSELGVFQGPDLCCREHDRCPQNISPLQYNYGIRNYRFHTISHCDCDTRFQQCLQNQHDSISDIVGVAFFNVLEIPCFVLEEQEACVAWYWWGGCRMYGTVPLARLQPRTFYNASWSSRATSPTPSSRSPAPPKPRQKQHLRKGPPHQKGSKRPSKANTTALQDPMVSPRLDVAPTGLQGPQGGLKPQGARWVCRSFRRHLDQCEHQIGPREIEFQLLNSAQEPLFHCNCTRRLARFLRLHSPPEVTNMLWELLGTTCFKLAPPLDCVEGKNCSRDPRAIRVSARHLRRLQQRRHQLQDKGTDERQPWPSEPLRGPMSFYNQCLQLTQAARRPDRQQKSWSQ
HTR5A inv ag = HTR5A inverse agonists in luminescence cell assay, primary screen, counter-screen for OPRM1-OPRD1 heterodimer inverse agonist project, full-deck HTS | 5-hydroxytryptamine receptor 5A (Homo sapiens), P47898 | HTR5A cell line, inverse agonism | inhibition, % at 9.3 µM | hit rate 0.083% among 340,000; in the data active = inhibition mostly above about 23%, no sharp cut-off; inactive = mostly below about 18%;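 note: 0% = cells with DMSO and 100% = no-cell wells with DMSO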
OPRM1-OPRD1 ag = agonists of OPRM1-OPRD1 heterodimerization, primary screen, cell-based, luminescence; hit rate 0.3% among 340,000; activation, % at 9.3 µM; AID 504326, 2011; cells; Mu-type opioid receptor (Homo sapiens) + Delta-type opioid receptor (Homo sapiens), …; in the data active = activation above about 18%;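 note: 0% = vehicle-treated cells and 100% = reference agonist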
HTR5A ag = HTR5A agonists in luminescence cell assay, primary screen, counter-screen for OPRM1-OPRD1 heterodimer agonist project, full-deck HTS | activation, % at 9.3 µM | hit rate 0.61% among 340,000 | 5-hydroxytryptamine receptor 5A (Homo sapiens), P47898 | cell-based | AID 504692, 2011; in the data active = activation mostly above about 9.5%, no sharp cut-off; inactive = mostly below about 7.6%;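 note: 0% = cells with vehicle only and 100% = reference agonist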
Numbers without * were called inactive; i = inactive; · = not tested or not shown. Shown are actives, neighbours in structure and some others; about 2.2% of the full set was active somewhere.

SMILES	m5-HT2A agonist	OPRM1-OPRD1 inv	sPLA2-III inh	HTR5A inv ag	OPRM1-OPRD1 ag	HTR5A ag
O=C1N[C@@H](c2ccccc2)COC(=O)[C@@H](Cc2ccc(F)cc2)CC/C=C/C[C@H]1CC(=O)N(CCO)Cc1ccccc1	1	-2	-24	-8	0	2
Cc1ccc(C(=O)O)cc1NC(=S)NC(=O)c1ccc(-c2ccc(Cl)cc2)o1	1	10	-2	-5	-2	12*
N#CCCN(C(=O)COC(=O)CCc1nc2ccccc2c(=O)[nH]1)c1ccc(F)cc1	9	7	-4	-38	-1	10*
COCCNC(=O)C1CCC(CNS(=O)(=O)c2ccc3c(c2)CC(C)N3C(=O)C2CC2)CC1 (stereo unspecified)	6	17	2	17	-3	12*
O=C1CCC[C@H]2C[C@H](NCc3ccccc3Cl)CC[C@]23CCCN13	·	·	0	·	·	·
CCc1ccc(C(=O)/C=C2\Sc3ccccc3NC2=O)cc1	-14	17	41*	0	-3	-1
Cc1cc(-c2nn(-c3ccccc3F)cc2CNCCc2cnc[nH]2)c(C)s1	-6	i	-21	-9	144*	-3
O=C(OCC(=O)N1CCCCC1)c1cc(=O)[nH]c2ccccc12	0	0	4	17	0	13*
CCCCCCCCN1C(=O)N2Cc3ccc(C)cc3C2CS1(=O)=O (stereo unspecified)	·	·	2	·	·	·
COc1ccc(NC(=O)CCC(=O)Nc2nnc(C(C)C)s2)cc1Cl	-3	2	4	-32	0	12*
CC1=C[C@@H]2[C@H]3C(=O)N(Cc4ccccc4)C(=O)[C@H]3[C@@H]1[C@@H]1O[C@@]3(C(=O)N(C)c4ccccc43)C3=C(CCCC3=O)N21	·	·	4	·	·	·
N=c1c2c(ccn1CCCCc1ccccc1)Oc1ccc3ccccc3c1C2c1ccccc1 (stereo unspecified)	·	·	-1	·	·	·
Oc1[nH]c2ccccc2c1N=Nc1ccccc1	6	5	-10	-4	-1	1
Cc1ccc(S(=O)(=O)Nc2c(NC3CCCCC3)c3ccccc3oc2=O)cc1	1	-1	-22	4	0	13*
CCN(CC)C(=O)CC[C@H]1CC[C@]2(CCCN(S(=O)(=O)c3ccccc3)C2)O1	·	·	5	·	·	·
Cc1ccc(S(=O)(=O)Nc2ccc(NC(=O)Nc3cccc(C(F)(F)F)c3)cc2)cc1	-5	-144	-65	-8	28*	21*
CC(C)c1ccc(S(=O)(=O)/N=C2\C=C(NS(=O)(=O)c3ccccc3)C(=O)c3ccccc32)cc1	2	30*	-6	15	-5	-6
CCOC(=O)CNC(=O)CSc1nc2nc(C)c(Br)cc2[nH]1	4	-10	-7	14	2	13*
COC(=O)C1CN(Cc2ccc(F)cc2)CCS(=O)(=O)N1Cc1ccc(OC)cc1 (stereo unspecified)	·	·	10	·	·	·
COc1ccc(CCC(=O)Nc2c(-c3ccc(N(C)C)cc3)[nH][nH]c2=O)cc1	16*	·	12	·	·	·
Cc1cc(C)cc(-c2c(C(=O)c3ccc(Br)cc3)[nH]c(N)c2C(=O)NCc2ccc(Cl)cc2)c1	·	·	6	·	·	·
Cc1ccc(NS(=O)(=O)c2ccc(NC(=O)c3cccs3)cc2)cc1	-2	-38	-65	-10	7	8.3*
Cc1ccc(-n2c(SC/C=C/c3ccccc3)nnc2-c2ccco2)cc1	·	·	-14	·	·	·
CN(C)c1nc(SCCOC(=O)Nc2ccccc2)nc(N(C)C)n1	-3	-46	-19	14	9	8.8*
CCOC(=O)[C@]12CCCCC/C=C\1N(Cc1ccc(OC)cc1)C(=O)[C@H]2CC(=O)NCc1cccs1	·	·	-9	·	·	·
ON=Cc1ccnc2ccccc12	5	·	-2	·	·	·
